Screening data as filed in PubChem BioAssay.
This excerpt belongs to a sample that is enriched for hits.
Pf Dd2 growth – qHTS Primary assay for Inhibitors of Plasmodium falciparum Dd2 growth in vitro | Potency, µM (titrated, usually from 28.9 µM), for inactives: at the top dose activity, negative = inhibition, actives largely listed as inhibitors | P. falciparum Dd2 growth, SYBR Green, 72 h | AID 1347417, 2020 | 120,000 tested, 4.3% active; active means well fitted inhibition curve with a large enough effect;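 further: plate controls were DMSO vehicle for no effect and reference drug for full effect; nearly all actives have a fitted effect of over 65% in size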
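Infected erythrocytes (Dd2, 0.3% parasitemia, 2.5% hematocrit final) are added to compound in RPMI-1640/Albumax II medium, grown 72 h at 37C in low oxygen, then lysed with saponin/Triton-X containing SYBR Green and read by fluorescence.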
* hit, by the source's call; i = inactive; ! = not confirmed by another sample; [ ] = remark or other dose. Potency means the concentration at half of the fitted maximal effect.

SMILES	Pf Dd2 growth
COc1ccc(NC(=O)C(c2ccc(C)cc2)N(C)C(=O)/C=C\c2ccc3c(c2)OCO3)cc1 (centres undefined)	-25%
COc1cc(NC(=O)c2cc3n(n2)CC(c2ccc(Cl)cc2)OC3)c(OC)cc1Cl (centres undefined)	i
COCC1CN(C(C)=O)CC12CCN(C(=O)COc1cccc(C)c1)CC2 (centres undefined)	i
O=C(c1cc2cc(F)ccc2[nH]1)N1CCC(CO)(CCCc2ccccc2)CC1	-13%
Cc1cccc(C(=O)N2CCCCCNC(=O)CC2c2ccccc2)c1 (centres undefined)	-6%
CCCN1C(=O)c2[nH]nc(-c3ccccc3O)c2C1c1ccc(OCc2ccccc2)c(OCC)c1 (centres undefined)	11µM*
Nc1nc(NCCNC(=O)c2ccccc2Cl)cc(C2CC(O)C2)n1 (centres undefined)	-7%
Cc1ccc(-c2noc([C@@H]3Cc4nc[nH]c4CN3C(=O)COCC(=O)O)n2)cc1	11%[44.1 µM]
Cc1cc(N2CCN(Cc3cc4n(n3)CCNC4)CC2)n2ncnc2n1	9%
Cc1ccc(CN2CCC(CNC(=O)c3cc4ccc5cccnc5c4[nH]3)CC2)cc1	3.5µM*
COc1ccc(OC2CN(Cc3ccsc3)C2)cc1	-1%[44.1 µM]
CCCc1nc(NCc2ccc(-c3noc(C)n3)cc2)c2cnn(C)c2n1	-26%
CCc1ccc(NC(=O)c2ccc(F)c(S(=O)(=O)N(C)C3CCCCC3)c2)cc1	11µM*
COCc1nc(CCNC(=O)C2CCN(S(=O)(=O)N3CCC(C)CC3)CC2)no1	-8%
Cc1cc(C)c(NC(=O)CN2C(=O)c3cccnc3Sc3ccccc32)c(C)c1	-27%
Cc1cc(C)cc(-c2ccccc2C=O)c1	-3%[44.1 µM]
CCOc1ccc(CN2C(=O)c3ccccc3Sc3ccc(C(=O)NCCc4ccccc4)cc32)cc1	-18%
Cc1cccc(OCC(=O)Nc2c(C(=O)N3CCN(c4ccccc4)CC3)oc3ccccc23)c1	11µM*
Cc1ccc(NC(=O)Cn2c(=O)n(Cc3ccco3)c(=O)c3ccccc32)c(C)c1	-2%
Oc1ccc(-c2nc(-c3ccccc3)c(-c3ccc(Br)cc3)[nH]2)cc1	6.3µM*
CC(C)c1noc(CCn2ccnc2-c2cnc[nH]2)n1	-2%
CC#CCn1cc2c3c(cccc31)[C@H](CC(C)C)N[C@H](C(=O)OC)C2	i
CN(C)C(=O)c1cn(C2CNC2)nn1	29%
CCn1ncc(CN2CCC(C3CCN(C)CC3)C2)c1C (centres undefined)	14%
Cn1nnnc1C1CCCN(C(=O)NCc2ccccc2)C1 (centres undefined)	-8%
SMILES	Pf Dd2 growth
CCN(c1ccccc1)c1nnc(NC(=O)Nc2cccc(C(F)(F)F)c2)s1	-6%
COc1ccc(CNC(=O)c2c(Nc3ccc(OC)cc3OC)sc(C(=O)c3ccc(Cl)cc3)c2N)cc1	i
O=C(NCc1ccc(F)cc1)c1cc(C2CC2)nc2onc(C3CCCN3)c12 (centres undefined)	-12%
COCCNC(=O)CN1C(=O)NC(c2ccccc2OC)C2=C1COC2=O (centres undefined)	-4%
CCn1ncnc1C1CC(=O)Nc2cc(OC)c(NC(=O)CC(C)C)cc21 (centres undefined)	2%
CCCS(=O)(=O)c1nc(S(=O)(=O)c2ccc(C)cc2)c(NCC(C)C)s1	8.9µM*
COc1cc2c(cc1OC)C(C[C@H]1CN(C(=O)Nc3ccc(F)cc3)CC[C@H]1CC(=O)O)=NCC2	-22%
CN(Cc1cccnc1)c1nc2c(c(=O)[nH]1)CCN(Cc1cccc(F)c1)CC2	-5%[5.79 µM]
COC(=O)c1cccc(NC(=O)c2cnc(-c3ccc(F)cc3)nc2-c2ccncc2)c1	-28%
COc1ccc(C(=O)N2CC[C@@H]3COCCN(Cc4cccnc4)[C@@H]3C2)c(OC)c1	-2%
CN1C(=O)CS(=O)(=O)C12CCN(C(=O)c1ccco1)CC2	-1%
O=C(O)c1ccc(-c2ncc3cnc(-c4cccc(F)c4)cn23)cc1	i
CN1C(=O)C(c2ccccc2)CC12CCN(CCC(=O)O)CC2 (centres undefined)	10µM*
CC1=C[C@@H](CN2CCC(C(N)=O)CC2)[C@H](C(C)C)C[C@H]1Cc1nnc(-c2ccncc2)o1	-11%[44.1 µM]
CN(Cc1cccc(C(F)(F)F)c1)C(=O)c1ccc(F)cc1	11µM*
O=C(Nc1ccc(Cl)cc1)C1=NO[C@@H]2CN(c3ccccc3)C[C@H]12	1%[44.1 µM]
COCCN1CCC(CN(C)C(=O)C(N)c2c(C)n[nH]c2C)CC1 (centres undefined)	-7%
Cc1ccoc1C(=O)N1CCC(Oc2ccccc2F)(C(=O)O)CC1	-12%
O=C1N(CCc2ccccc2)c2ccccc2C12CCN(CC1CC1)C2 (centres undefined)	5µM*!
Cc1cc(C)n(-c2nc3ccccc3nc2Nc2ccc(C(C)C)cc2)n1	-10%
O=C(c1nc(-c2cccc(C(F)(F)F)c2)c2ccccn12)N1CCOCC1	-12%
Cc1ccc(NC(=O)Nc2nc3c(s2)CCCCCC3)cc1C	-19%
O=C1NCCCCCCN(S(=O)(=O)c2cccnc2)[C@H]2C[C@H](c3nc(-c4cccnc4)no3)C[C@@H]12	2.8µM*
COc1cc(OC)c(NC(=O)c2cn(C)c(=O)c3cc(OC)c(OC)cc23)cc1Cl	15%
Cc1nc(CN2Cc3nc(-c4cccc(C(F)(F)F)c4)ccc3OCC2=O)cs1	i
SMILES	Pf Dd2 growth
CC1(C(=O)N2CCN(c3ccccn3)CC2)CCCCC(=O)N1 (centres undefined)	2%
O=C(N[C@@H]1CCOC[C@H]1Oc1cccc(F)c1)c1ccc(-n2ccnc2)cc1	-21%
CN1CCCCCCN(S(=O)(=O)c2cccc(F)c2)CCC1=O	-8%
COC[C@@H]1CN(S(=O)(=O)c2c(C)noc2C)C[C@H]1c1ccncc1	-4%
O=C(NC1CCCC1)c1ccc(CSc2nc3cccnc3n2Cc2ccccc2)cc1	13%
Cc1c(C(=O)OC2CCCCCC2)[nH]c2c1C(=O)CC(c1ccc(Cl)cc1)C2 (centres undefined)	-9%
CCOC(=O)C1CCN(Cc2ccccc2OCC(O)CN(C)C2CCCCC2)CC1 (centres undefined)	10µM*
CNC(=O)CCC[C@H]1NC[C@@H]2CC1CN(Cc1ccccc1)C2	-26%
CN(C)C[C@H]1O[C@@H](CO)[C@@H](O)[C@H]1N1CCCC1	-18%[44.1 µM]
COC(=O)c1ccc2nc(C[C@@H]3C[C@@H](C(C)C)[C@H](CNC(=O)CC4(CC(=O)O)CCCC4)C=C3C)[nH]c2c1	i
COc1ccc(C(=O)NC2CCN(C(=O)N3CC4CC(C3)[C@H]3CCCC(=O)N3C4)CC2)cn1 (some centres undefined)	i
O[C@@H]1C[C@@H](c2nc(Cc3ccc(F)cc3Cl)no2)N(Cc2ccc(OC(F)(F)F)cc2)C1	7.9µM*
Clc1cccc(CN2CC[C@H](c3nc4ccccc4[nH]3)C2)c1	i
O=C(Nc1ccc2[nH]ccc2c1)c1ccc(-c2ncc3cnc(C4=CCOCC4)cn23)cc1	1.6µM*
Cc1nc2cccnc2n1CC1CCCN(S(=O)(=O)c2ccc(F)c(F)c2)C1 (centres undefined)	-17%
COc1ccc(-c2ccc(NS(=O)(=O)c3cccc(C)c3)cc2)nn1	-21%
COc1ccccc1NC(=O)N1CC[C@H]2CC(=O)N([C@H](C(N)=O)C(C)C)CC[C@H]2C1	i
